In PubChem BioAssay (NCATS):
Inconclusive results are not listed. Active and inactive are the calls of the source. Unless noted, calls come from the whole dose curve; as a rule, active = well fitted curve in either direction with a large enough effect (not every such curve was filed as active); inconclusive = small, poorly fitted or top-dose-only effect, or another doubt; inactive = flat fitted curve, though single readings scatter.

How the values were obtained:
[1] = target: Lysosomal acid glucosylceramidase (Homo sapiens) (UniProt P04062); assay: Glucocerebrosidase-p2 (AID 348; in the data active = potency below about 10 µM; note: potency is the fitted concentration of half-maximal effect); settings: purified GBA, blue fluorogenic substrate, 40 min
Procedure, shortened: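 Normal human glucocerebrosidase (0.2 nM) with blue fluorogenic substrate (80 uM final) in citrate/phosphate pH 5.9 with 10mM sodium taurocholate, 0.01% tween-20; 40 min RT, NaOH/glycine stop; fluorescence Ex 365/Em 440; AC50 from a titration from 0.6 nM upwards.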

[2] = AP1 Signaling Pathway (AID 357); settings: ME-180 AP-1-bla reporter, EGF-induced, beta-lactamase ratio, 5 h; at 7.69 µM (top of the series) unless noted;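 note: ME-180 reporter cells stimulated with EGF at its EC50 level; % is set by controls: 0 for no effect and ±100 for the full control effect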
Procedure, shortened: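 Cells are seeded overnight, exposed to compound titrations and an EC50 level of EGF for 5 hours at 37 °C, then loaded with CCF4 dye for 2.5 hours. Beta-lactamase activity under the AP-1 element is read as a blue/green ratio.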

[3] = NFAT Signaling Pathway (AID 444); settings: Jurkat NFAT-bla M1, carbachol, beta-lactamase ratio, 5 h; at 7.69 µM (top of the series) unless noted;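 note: carbachol stimulus at about its EC50 of 1 µM final; % is set by controls: 0 for no effect and ±100 for the full control effect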
Procedure, shortened: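 Jurkat cells with NFAT-driven β-lactamase reporter and co-expressed M1 receptor, stimulated with carbachol (final 1 uM, ~EC50), compound titration, 5 h at 37 °C. CCF4 loaded 1 h at RT; 460/530 nm ratio gave %activity and AC50.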

[4] = Stat Signaling Pathway (AID 446); settings: ME-180 SIE beta-lactamase reporter, IL-6 stimulated, 5 h; at 7.69 µM (top of the series) unless noted;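 note: ME-180 cervical cancer cells given 40 pM IL-6 alongside compound; SIE-controlled beta-lactamase reporter measured as 460/530 nm FRET emission ratio; % is set by controls: 0 for no effect and ±100 for the full control effect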
Procedure, shortened: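 Emission at 460 and 530 nm (excitation 405 nm) reports SIE-controlled beta-lactamase in ME-180 cells. Cells received compound with 40 pM IL-6 for 5 hrs at 37 C; data scaled between 300 pM IL-6 and 125 nM JAK-inhibitor controls.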

[5] = target: Mitogen-activated protein kinase 10 (Mus musculus) (UniProt Q61831); assay: JNK3 AlphaScreen Assay (AID 530); settings: JNK3 lysate, c-Jun phosphorylation; series mostly up to 57.1 µM;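 note: kinase came from lysate of stimulated human HepG2 cells; signal reports phosphorylation of biotinylated GST-cJun 1-79 at Ser73 with 10 µM ATP; % is set by controls: 0 for no effect and ±100 for the full control effect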
Procedure, shortened: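 HepG2 lysate (IL-1b/TNFa pre-activated) + biotin-GST-cJun 1-79 + anti-pSer73 cJun; cpd titration, 15 min RT; ATP 10 uM start; Tris pH 7.6, MgCl2, DTT, vanadate; beads in EDTA buffer; AlphaScreen.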

[6] = target: 3',5'-cyclic-AMP phosphodiesterase 4B (Homo sapiens) (UniProt Q07343); assay: qHTS Assay for Inhibitors of PDE-IV (AID 607; active = well fitted activation curve with a large enough effect in the main read-out, with a control signal flat, not every such curve was filed as active; note: % of control where 0% means no effect); settings: HEK293 ACTOne CNG channel cells, membrane potential fluorescence; series mostly up to 22.9 µM
Procedure, shortened: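 The readout is membrane depolarisation from a cAMP-sensing CNG channel, detected with a potential dye at ex 535/em 590. Cells were HEK293-derived (endogenous PDE-IV) at 1000 cells/well, titrated up to 22.9 uM final.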

[7] = target: Glucocorticoid receptor (Homo sapiens) (UniProt P04150); assay: GR-GFP Redistribution (AID 450;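 active = compounds whose dose series gives a full or clear partial fitted curve of increased nuclear translocation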; note: potency is the fitted concentration of half-maximal effect); settings: U2OS GR-GFP nuclear translocation, laser cytometry, 2 h
[8] = target: Glucocorticoid receptor (Homo sapiens) (UniProt P04150); assay: GR-EFC Redistribution (AID 451; calls by dose curve; note: potency is the fitted concentration of half-maximal effect); settings: CHO-K1 GR-EFC translocation, beta-gal luminescence, 2 h
Procedure, shortened: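 CHO-K1 cells expressing nuclear EA and GR-ED fragments of b-gal; compounds titrated up to 46 uM final, 2 h at 37 C. GR nuclear translocation read as complemented b-gal luminescence after 1 h RT detection.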

[9] = target: Cytochrome P450 3A4 (Homo sapiens) (UniProt P08684); assay: qHTS Assay for Activators of Cytochrome P450 3A4 (AID 885; active = well fitted curve in the direction sought with a large enough effect; an effect the other way counts as inactive or inconclusive; note: nearly all actives have a fitted effect of over 65% in size); settings: recombinant CYP3A4, Luciferin-PPXE luminescence, 60 min; series mostly up to 57.1 µM
Procedure, shortened: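 Activators are scored by enhanced luminescence from CYP3A4 conversion of luciferin-PPXE (25uM, equal to KM) to luciferin, after 60 min at RT with an NADPH-regenerating system.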

[10] = qHTS Assay for Identification of Small Molecule Agonists for Hypoxia Response Element Signaling Pathway (AID 914; active = well fitted activation curve with a large enough effect in the signal ratio, with a control signal flat, not every such curve was filed as active; the % refers to the signal ratio; note: % of control where 0% means no effect); settings: ME-180 (cervical carcinoma) HRE-bla reporter, beta-lactamase ratio, CoCl2, 17 h; active compounds read high
Procedure, shortened: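 Compounds in a titration series were added to ME-180 reporter cells alongside an EC50 level of CoCl2. After 17 hours, beta-lactamase activity was read as the 460nm/530nm emission ratio of CCF4, giving AC50 values.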

[11] = target: Cytochrome P450 2C9 (Homo sapiens) (UniProt P11712); assay: qHTS Assay for Inhibitors and Substrates of Cytochrome P450 2C9 (AID 883; active = well fitted curve in the direction sought with a large enough effect; an effect the other way counts as inactive or inconclusive; note: nearly all actives have a fitted effect of over 60% in size; note: potency is the fitted concentration of half-maximal effect); settings: recombinant CYP2C9, luciferin-H luminescence, 60 min; series mostly up to 57.1 µM
Procedure, shortened: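 10nM CYP2C9 + 100uM Luciferin-H (=KM), 25mM KPO4; cpd 10 min 37C; NADPH regen, 60 min 37C; stop/detect with P450 Glo-Buffer 20 min; luminescence. Norm. to 57uM sulphaphenazole as full inhibition.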

[12] = target: Cytochrome P450 3A4 (Homo sapiens) (UniProt P08684); assay: qHTS Assay for Inhibitors and Substrates of Cytochrome P450 3A4 (AID 884; active = well fitted curve in the direction sought with a large enough effect; an effect the other way counts as inactive or inconclusive; note: potency is the fitted concentration of half-maximal effect; nearly all actives have a fitted effect of over 50% in size); settings: recombinant CYP3A4, Luciferin-PPXE luminescence; series mostly up to 57.1 µM
Procedure, shortened: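 Luminescent readout of luciferin produced by CYP3A4 (20 nM) dealkylation of Luciferin-PPXE, 25 uM (its KM). NADPH-driven reaction ran 60 min at RT after 10 min compound preincubation; data scaled to 57 uM ketoconazole as 100% inhibition.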

[13] = target: Cytochrome P450 2C19 (Homo sapiens) (UniProt P33261); assay: qHTS Assay for Inhibitors and Substrates of Cytochrome P450 2C19 (AID 899; active = well fitted curve in the direction sought with a large enough effect; an effect the other way counts as inactive or inconclusive; note: nearly all actives have a fitted effect of over 60% in size; note: potency is the fitted concentration of half-maximal effect); settings: recombinant CYP2C19, luciferin-H EGE luminescence; series mostly up to 11.4 µM
Procedure, shortened: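 Luminescent read-out of luciferin formed from Luciferin-H EGE (10uM, equal to KM). Enzyme 5nM in 50mM KPO4; compound added, 10 min at 37C, then NADPH regenerating system for 60 min at 37C. Full inhibition defined by 57uM ketoconazole.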

[14] = target: Cytochrome P450 1A2 (Homo sapiens) (UniProt P05177); assay: p450-cyp1a2 (AID 410; calls by dose curve; note: potency is the fitted concentration of half-maximal effect;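 for activity change, negative = inhibition: -100% = full effect of reference inhibitor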); settings: recombinant CYP1A2, luciferin-ME demethylation, luminescence; series mostly up to 11.4 µM
Procedure, shortened: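 Read-out is luminescence from luciferin produced by CYP1A2 demethylation of Luciferin-ME (100uM, at Km). Detection reagent stopped the 60 min NADPH-dependent reaction; signals were normalized to 57 uM furafylline.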

[15] = target: Cytochrome P450 2D6 (Homo sapiens) (UniProt P10635); assay: qHTS Assay for Inhibitors and Substrates of Cytochrome P450 2D6 (AID 891; active = well fitted curve in the direction sought with a large enough effect; an effect the other way counts as inactive or inconclusive; note: nearly all actives have a fitted effect of over 60% in size; note: potency is the fitted concentration of half-maximal effect); settings: recombinant CYP2D6, luciferin-ME EGE luminescence; series mostly up to 11.4 µM
Procedure, shortened: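 Luminescent read-out of luciferin formed by 5 nM human CYP2D6 demethylating 30 uM Luciferin-ME EGE (Km level) over 60 min at room temperature after NADPH regeneration addition. Data normalized to full inhibition by 1.43 uM quinidine.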

Sequence of Cytochrome P450 2C19 (Homo sapiens) (P33261 whole entry, looked up): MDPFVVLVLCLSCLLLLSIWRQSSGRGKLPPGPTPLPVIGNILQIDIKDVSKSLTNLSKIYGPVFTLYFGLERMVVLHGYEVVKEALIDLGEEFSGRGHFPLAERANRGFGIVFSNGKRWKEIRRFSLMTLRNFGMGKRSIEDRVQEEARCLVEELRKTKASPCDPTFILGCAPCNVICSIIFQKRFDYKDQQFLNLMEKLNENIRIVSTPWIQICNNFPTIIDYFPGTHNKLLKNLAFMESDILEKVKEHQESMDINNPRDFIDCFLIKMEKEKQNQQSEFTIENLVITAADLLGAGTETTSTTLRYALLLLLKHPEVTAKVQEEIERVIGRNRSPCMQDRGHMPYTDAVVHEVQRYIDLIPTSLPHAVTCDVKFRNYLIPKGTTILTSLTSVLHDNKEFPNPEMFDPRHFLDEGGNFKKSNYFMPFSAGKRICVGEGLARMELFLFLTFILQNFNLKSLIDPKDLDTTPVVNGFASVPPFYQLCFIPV
Sequence of Cytochrome P450 2D6 (Homo sapiens) (P10635 whole entry, looked up): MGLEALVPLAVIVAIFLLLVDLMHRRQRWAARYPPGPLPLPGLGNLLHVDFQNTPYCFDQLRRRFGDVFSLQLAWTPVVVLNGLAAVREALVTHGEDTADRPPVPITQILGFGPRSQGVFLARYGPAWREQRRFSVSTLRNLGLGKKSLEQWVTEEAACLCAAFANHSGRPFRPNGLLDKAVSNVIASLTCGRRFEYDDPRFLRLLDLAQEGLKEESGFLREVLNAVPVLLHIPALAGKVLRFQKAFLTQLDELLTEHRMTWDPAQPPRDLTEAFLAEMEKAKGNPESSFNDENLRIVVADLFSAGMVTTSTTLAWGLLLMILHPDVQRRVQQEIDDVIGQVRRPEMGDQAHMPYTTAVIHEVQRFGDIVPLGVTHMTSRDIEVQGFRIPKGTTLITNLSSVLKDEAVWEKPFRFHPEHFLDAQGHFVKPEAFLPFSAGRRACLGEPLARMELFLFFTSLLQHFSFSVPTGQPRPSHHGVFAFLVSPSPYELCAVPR
Sequence of Cytochrome P450 2C9 (Homo sapiens) (P11712 whole entry, looked up): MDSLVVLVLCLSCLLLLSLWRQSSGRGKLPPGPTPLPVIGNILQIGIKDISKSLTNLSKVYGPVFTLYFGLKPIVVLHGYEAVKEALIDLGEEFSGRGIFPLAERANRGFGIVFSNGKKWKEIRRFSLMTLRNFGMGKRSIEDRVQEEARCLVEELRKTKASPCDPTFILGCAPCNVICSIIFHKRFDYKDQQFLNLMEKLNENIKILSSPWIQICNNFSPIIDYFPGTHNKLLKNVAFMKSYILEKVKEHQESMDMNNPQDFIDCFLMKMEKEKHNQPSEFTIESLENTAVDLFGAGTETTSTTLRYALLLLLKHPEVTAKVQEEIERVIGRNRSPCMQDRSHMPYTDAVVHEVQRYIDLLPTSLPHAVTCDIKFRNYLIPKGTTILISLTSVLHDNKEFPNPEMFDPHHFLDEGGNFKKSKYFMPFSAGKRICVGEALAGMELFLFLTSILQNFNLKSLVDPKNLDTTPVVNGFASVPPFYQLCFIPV
Sequence of Glucocorticoid receptor (Homo sapiens) (P04150 whole entry, looked up, the tested form may be a part): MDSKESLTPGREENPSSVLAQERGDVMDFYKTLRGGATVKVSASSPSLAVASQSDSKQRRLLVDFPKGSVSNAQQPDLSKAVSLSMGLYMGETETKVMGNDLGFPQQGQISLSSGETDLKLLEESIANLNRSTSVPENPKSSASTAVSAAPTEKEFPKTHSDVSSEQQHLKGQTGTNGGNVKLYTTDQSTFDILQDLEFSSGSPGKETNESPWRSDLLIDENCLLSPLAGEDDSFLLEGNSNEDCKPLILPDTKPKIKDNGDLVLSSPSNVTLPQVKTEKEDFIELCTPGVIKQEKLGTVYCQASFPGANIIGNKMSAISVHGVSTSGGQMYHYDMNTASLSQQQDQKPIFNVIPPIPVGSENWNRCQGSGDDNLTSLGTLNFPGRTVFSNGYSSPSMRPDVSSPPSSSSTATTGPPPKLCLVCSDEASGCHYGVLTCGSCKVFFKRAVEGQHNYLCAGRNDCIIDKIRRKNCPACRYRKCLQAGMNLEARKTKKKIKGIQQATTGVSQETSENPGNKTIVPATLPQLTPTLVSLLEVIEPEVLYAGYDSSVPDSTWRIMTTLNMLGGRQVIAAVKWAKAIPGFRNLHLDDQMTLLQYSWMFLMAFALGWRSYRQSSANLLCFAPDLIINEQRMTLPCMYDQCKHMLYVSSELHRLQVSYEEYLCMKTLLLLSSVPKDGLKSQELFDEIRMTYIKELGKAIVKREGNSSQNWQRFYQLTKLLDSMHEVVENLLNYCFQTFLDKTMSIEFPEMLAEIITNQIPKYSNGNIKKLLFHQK
Sequence of Lysosomal acid glucosylceramidase (Homo sapiens) (P04062 whole entry, looked up): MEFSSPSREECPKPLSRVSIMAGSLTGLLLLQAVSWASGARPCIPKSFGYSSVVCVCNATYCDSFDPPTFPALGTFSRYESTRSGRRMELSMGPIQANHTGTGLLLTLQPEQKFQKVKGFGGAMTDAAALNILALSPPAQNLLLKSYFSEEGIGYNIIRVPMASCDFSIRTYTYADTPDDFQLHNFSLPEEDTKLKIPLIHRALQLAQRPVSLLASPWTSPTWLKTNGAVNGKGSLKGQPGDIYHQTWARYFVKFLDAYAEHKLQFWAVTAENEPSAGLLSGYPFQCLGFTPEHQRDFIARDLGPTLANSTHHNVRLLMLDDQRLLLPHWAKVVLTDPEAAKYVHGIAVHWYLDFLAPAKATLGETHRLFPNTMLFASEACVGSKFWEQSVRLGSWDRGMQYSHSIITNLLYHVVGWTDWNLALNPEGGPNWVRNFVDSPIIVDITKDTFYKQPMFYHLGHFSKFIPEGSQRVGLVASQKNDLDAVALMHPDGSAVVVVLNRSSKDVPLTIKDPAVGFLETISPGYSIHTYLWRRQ
Sequence of 3',5'-cyclic-AMP phosphodiesterase 4B (Homo sapiens) (Q07343 whole entry, looked up): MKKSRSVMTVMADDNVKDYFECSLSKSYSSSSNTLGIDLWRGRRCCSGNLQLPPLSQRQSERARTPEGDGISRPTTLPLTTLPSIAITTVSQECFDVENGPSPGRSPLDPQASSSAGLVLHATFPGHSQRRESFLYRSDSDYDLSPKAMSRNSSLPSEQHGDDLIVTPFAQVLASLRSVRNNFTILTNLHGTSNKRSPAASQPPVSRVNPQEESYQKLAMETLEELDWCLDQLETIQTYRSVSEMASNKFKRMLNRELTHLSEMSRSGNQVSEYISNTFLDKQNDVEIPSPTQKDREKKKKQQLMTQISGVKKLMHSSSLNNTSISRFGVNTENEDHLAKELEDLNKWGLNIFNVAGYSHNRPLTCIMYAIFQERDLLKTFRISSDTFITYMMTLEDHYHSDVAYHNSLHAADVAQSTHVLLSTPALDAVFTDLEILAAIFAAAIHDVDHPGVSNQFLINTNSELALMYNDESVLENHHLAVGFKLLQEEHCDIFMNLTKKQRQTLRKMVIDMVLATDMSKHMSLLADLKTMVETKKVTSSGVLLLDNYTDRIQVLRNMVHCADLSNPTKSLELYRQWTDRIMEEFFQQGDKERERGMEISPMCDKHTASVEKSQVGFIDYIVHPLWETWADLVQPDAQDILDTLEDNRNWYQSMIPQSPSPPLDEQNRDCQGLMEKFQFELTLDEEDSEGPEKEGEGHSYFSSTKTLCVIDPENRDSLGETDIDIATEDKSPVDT
Sequence of Cytochrome P450 1A2 (Homo sapiens) (P05177 whole entry, looked up): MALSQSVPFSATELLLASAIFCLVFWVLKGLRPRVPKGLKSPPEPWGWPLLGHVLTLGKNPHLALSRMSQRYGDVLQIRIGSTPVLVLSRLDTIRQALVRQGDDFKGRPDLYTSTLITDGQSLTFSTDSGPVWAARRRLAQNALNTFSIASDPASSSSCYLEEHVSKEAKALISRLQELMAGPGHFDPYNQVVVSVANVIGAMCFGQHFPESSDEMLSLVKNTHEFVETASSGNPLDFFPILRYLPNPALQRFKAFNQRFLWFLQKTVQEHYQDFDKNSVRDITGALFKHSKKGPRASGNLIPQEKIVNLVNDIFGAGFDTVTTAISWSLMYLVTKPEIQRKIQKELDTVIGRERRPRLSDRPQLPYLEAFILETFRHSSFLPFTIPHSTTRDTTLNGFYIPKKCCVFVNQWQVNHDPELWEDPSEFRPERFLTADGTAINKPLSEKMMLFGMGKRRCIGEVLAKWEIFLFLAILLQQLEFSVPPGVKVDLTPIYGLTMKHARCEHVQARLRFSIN
Sequence of Cytochrome P450 3A4 (Homo sapiens) (P08684 whole entry, looked up): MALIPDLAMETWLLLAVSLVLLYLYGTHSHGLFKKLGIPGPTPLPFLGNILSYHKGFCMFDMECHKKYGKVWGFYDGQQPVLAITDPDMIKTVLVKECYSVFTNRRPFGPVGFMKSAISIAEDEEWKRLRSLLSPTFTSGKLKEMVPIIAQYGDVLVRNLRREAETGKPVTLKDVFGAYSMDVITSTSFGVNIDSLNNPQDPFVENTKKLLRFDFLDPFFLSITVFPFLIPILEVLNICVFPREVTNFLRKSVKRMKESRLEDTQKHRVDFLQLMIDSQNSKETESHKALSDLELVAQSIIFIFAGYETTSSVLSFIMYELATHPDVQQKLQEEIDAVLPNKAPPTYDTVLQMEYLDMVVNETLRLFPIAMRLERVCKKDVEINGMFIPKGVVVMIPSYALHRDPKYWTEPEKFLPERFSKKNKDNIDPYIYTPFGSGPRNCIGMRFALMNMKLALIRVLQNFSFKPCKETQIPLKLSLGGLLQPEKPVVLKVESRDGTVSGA

CC[C@@H]1[C@@H]2Cc3ccc(O)cc3[C@@]1(CC)CCN2C
inactive: Potency [1] > 11.4 µM | activity change, negative = inhibition [2] -9.39% | activity change, negative = inhibition [3] 17.1% | activity, negative = inhibition [4] 2.87% | activity change, negative = inhibition [5] 2.22% [at 11.4 µM] | outcome [6]

c1nc(N2CC2)c2cnn([C@@H]3CCCCO3)c2n1
inactive: Potency [1] > 11.4 µM | activity change, negative = inhibition [2] 5.4% | activity change, negative = inhibition [3] 7.32% | Potency [7] > 46 µM | Potency [8] > 9.22 µM | activity change, negative = inhibition [5] 0.68% [at 11.4 µM] | outcome [6]

Cc1c([C@@H](C)[C@H]2NC[C@H](C)C[C@@H]2O)ccc2c1C[C@@H]1[C@H]2CC=C2C[C@@H](O)CC[C@@]21C
inactive: Potency [1] > 11.4 µM | activity change, negative = inhibition [2] -4.38% | activity change, negative = inhibition [3] -6.08% | Potency [7] > 46 µM | Potency [8] > 9.22 µM | activity change, negative = inhibition [5] -0.822% [at 11.4 µM] | outcome [6] | activity change, positive = activation [9] -38% [at 11.4 µM] | activation [10] 4.43%

NC[C@@H](Cc1ccccc1)P(=O)(O)O
inactive: Potency [1] > 11.4 µM | activity change, negative = inhibition [2] 11.5% | activity change, negative = inhibition [3] 4.85% | activity, negative = inhibition [4] 2.4% | Potency [7] > 46 µM | Potency [8] > 9.22 µM | outcome [6]

O=P(O)(OP(=O)(O)c1ccccc1)c1ccccc1 (tested in a mixture with another compound)
inactive: Potency [1] > 11.4 µM | activity change, negative = inhibition [2] -8.54% | activity change, negative = inhibition [3] -3.07% | activity, negative = inhibition [4] 2.23% | Potency [7] > 46 µM | activity change, negative = inhibition [5] 3.03% [at 11.4 µM] | outcome [6]

C[C@@H]1[C@@H](C)N1C[C@H](O)Cn1ccnc1[N+](=O)[O-] (some centres undefined)
inactive: Potency [1] > 11.4 µM | activity change, negative = inhibition [2] 1.57% | activity change, negative = inhibition [3] 5.22% | activity, negative = inhibition [4] -1.27% | Potency [7] > 46 µM | activity change, negative = inhibition [5] -1.55% [at 11.4 µM] | outcome [6]

CSC([N-]/N=C/c1cccc(C)n1)=[S]=[Cu].CS[C@H]([S-])[N-]/N=C/c1cccc(C)n1
inactive: Potency [1] > 11.4 µM | Potency [7] > 46 µM | Potency [8] > 9.22 µM | outcome [6] | activity change, positive = activation [9] -73.3% [at 11.4 µM]
active: activity change, negative = inhibition [3] -102% | Potency [11] 0.251 µM | Potency [12] 3.98 µM | Potency [13] 0.199 µM

C[C@@H]1O[C@@H](O[C@H]2C[C@@H](O)[C@@]3(CO)[C@H]4[C@H](O)C[C@]5(C)[C@@H](C6=CC(=O)OC6)CC[C@]5(O)[C@H]4CC[C@@]3(O)C2)[C@@H](O)[C@H](O)[C@H]1O
inactive: Potency [1] > 11.4 µM | activity, negative = inhibition [4] -4.36% | activity change, negative = inhibition [5] -1.14% [at 11.4 µM] | outcome [6]
active: activity change, negative = inhibition [3] -104%

COc1cc2c(cc1O)C[C@@H]1c3c(cc(O)c(OC)c3-2)CCN1C
inactive: Potency [1] > 11.4 µM | activity change, negative = inhibition [3] -0.493% | activity, negative = inhibition [4] 0.101% | Potency [7] > 46 µM | Potency [8] > 9.22 µM | activity change, negative = inhibition [5] 4.75% [at 11.4 µM] | outcome [6]
active: Potency [14] 3.98 µM

NNc1c(C(N)=O)c2c(N)ncnc2n1[C@@H]1O[C@H](CO)[C@@H](O)[C@@H]1O
inactive: Potency [1] > 11.4 µM | activity change, negative = inhibition [14] -11.2% [at 2.29 µM] | activity change, negative = inhibition [3] 6.43% | Potency [7] > 46 µM | Potency [8] > 9.22 µM | activity change, negative = inhibition [5] -2.85% [at 11.4 µM] | outcome [6] | activity change, negative = inhibition [11] -2.73% [at 11.4 µM] | Potency [15] | Potency [13]

O=C(O)CN1CCN(CC(=O)O)CC(=O)[O][Hg][O]C(=O)C1
inactive: activity change, negative = inhibition [2] 18.9% | activity, negative = inhibition [4] 1.17% | activity change, negative = inhibition [5] -1.36% [at 11.4 µM] | outcome [6] | activity change, positive = activation [9] -78.1% [at 11.4 µM]
active: Potency [1] 0.199 µM | Potency [11] 1.26 µM | Potency [15] 3.16 µM | Potency [13] 0.794 µM

Cc1ccc(NC(=[OH+])c2cc3ccccc3cc2O)c(C)c1.Cc1ccc(NC(=[OH+])c2cc3ccccc3cc2O)c(C)c1.[Ni]
inactive: Potency [1] > 11.4 µM | Potency [7] > 46 µM | Potency [8] > 9.22 µM | outcome [6]
active: Potency [14] 0.251 µM | Potency [11] 3.16 µM | Potency [13] 2 µM

CCc1ccc(CCN2CCCCC2)nc1
active: Potency [15] 1.58 µM
inactive: Potency [1] > 11.4 µM | activity change, negative = inhibition [2] 15.5% | activity change, negative = inhibition [3] -21.3% | Potency [7] > 46 µM | activity change, negative = inhibition [5] 1.06% [at 11.4 µM] | outcome [6]

Nc1ccccc1O.O.O=C(O)[C@H]1[O][Sb][O][C@H]1C(=O)O
inactive: Potency [1] > 11.4 µM | activity change, negative = inhibition [14] -23.1% [at 2.29 µM] | activity change, negative = inhibition [3] -17.5% | activity, negative = inhibition [4] 8.88% | Potency [7] > 46 µM | Potency [8] > 9.22 µM | activity change, negative = inhibition [5] -2.79% [at 11.4 µM] | outcome [6]

O=C(O)[C@@H]1[C@H](C(=O)O)[C@]2(Cl)C(Cl)=C(Cl)[C@@]1(Cl)C2(Cl)Cl
inactive: Potency [1] > 11.4 µM | Potency [14] | activity change, negative = inhibition [3] 11.1% | activity, negative = inhibition [4] 3.47% | Potency [7] > 46 µM | Potency [8] > 9.22 µM | activity change, negative = inhibition [5] 0.126% [at 11.4 µM] | outcome [6]
